Test results published in PubChem BioAssay AID1851 (National Center for Advancing Translational Sciences (NCATS), 2009).
In all, about 16,000 compounds went through this assay and about 4,000 (25%) were called active. Roughly 26% stayed inconclusive and do not appear here. Calls come from the whole dose curve; as a rule, active = well fitted curve in the direction sought with a large enough effect; inconclusive = small, poorly fitted or top-dose-only effect, or effect the other way; inactive = no such curve, though single readings can be large or run the other way. Not all results are given here.

Molecular target: Cytochrome P450 2C9 (Homo sapiens) (UniProt P11712)
Assay: Cytochrome panel assay with activity outcomes
Settings: recombinant CYP, pro-luciferin dealkylation, luminescence, p450-cyp2c9; series mostly up to 57.1 µM
% is set by controls: 0 for no effect and ±100 for the full control effect.

Cytochrome P450 2C9 (Homo sapiens), sequence (P11712 whole entry, looked up): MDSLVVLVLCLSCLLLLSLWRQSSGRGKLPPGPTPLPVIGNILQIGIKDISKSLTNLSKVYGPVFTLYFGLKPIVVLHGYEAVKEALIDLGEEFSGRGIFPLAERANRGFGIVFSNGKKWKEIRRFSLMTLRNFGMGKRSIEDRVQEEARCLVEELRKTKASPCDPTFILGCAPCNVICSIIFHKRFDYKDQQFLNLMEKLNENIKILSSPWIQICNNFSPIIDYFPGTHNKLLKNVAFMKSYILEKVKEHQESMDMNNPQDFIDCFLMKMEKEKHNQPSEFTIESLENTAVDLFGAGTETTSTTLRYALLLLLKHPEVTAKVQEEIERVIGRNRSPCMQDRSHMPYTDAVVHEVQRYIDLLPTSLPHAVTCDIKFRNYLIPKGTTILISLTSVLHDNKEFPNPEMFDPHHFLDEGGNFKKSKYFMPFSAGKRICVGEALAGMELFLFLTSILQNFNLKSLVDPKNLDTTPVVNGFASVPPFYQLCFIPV

AC50, active:
CN1CC(c2ccccc2)C2(COc3ccccc3C2=O)C12C(=O)Nc1ccccc12 (centres undefined) 3.98 µM, CC(C)N=c1scc(-c2ccco2)n1/N=C/c1ccc(O)c(O)c1 11.2 µM, O=C(Nc1ccccc1)/C(=C\c1ccc2c(c1)OCO2)NC(=O)c1ccco1 10 µM, O=C(CCN1CCN(c2ccccc2F)CC1)Nc1ccccc1F 3.98 µM, CCC(=O)OCc1c(C(F)(F)F)nn(C)c1Sc1ccc(F)cc1 10 µM, CN1/C(=C\C(=O)COC(=O)Cn2nnc(-c3ccccc3)n2)C(C)(C)c2ccccc21 3.98 µM, Cn1c(=O)c2c(ncn2CC(COCc2ccccc2Cl)OCc2ccccc2Cl)n(C)c1=O (centres undefined) 15.8 µM, COc1ccc(OC)c2[nH]c(=O)c(CCNC(=O)c3ccc(S(=O)(=O)N4CCCC4)cc3)cc12 11.2 µM, COc1ccc(NC(=O)CSc2ccc3c4c(cccc24)C(=O)c2ccccc2-3)cc1 0.562 µM, Cc1cccc(C)c1-n1c(SCC(=O)NCc2ccco2)nc2ccccc2c1=O 14.1 µM, COc1ccc2[nH]cc(CCNc3ncncc3-c3cccc(NS(C)(=O)=O)c3)c2c1 0.398 µM, COc1ccc(Nc2ncnc3sc(-c4ccccc4)cc23)cc1 3.98 µM, O=c1c(-c2ccc(O)cc2)coc2cc(O)ccc12 6.31 µM, Cc1ccc(S(=O)(=O)NC(=O)CSc2nc3ccccc3s2)cc1 2.51 µM, Cc1sc(=NC(=O)c2ccco2)n(C)c1-c1ccc(F)cc1 8.91 µM, CC1CCN(C(=O)c2ccc(COc3ccccc3Cl)o2)CC1 17.8 µM, COc1cccc(N2C(=O)C(CC(=O)Nc3ccccc3)N(C3CCCCC3)C2=O)c1 (centres undefined) 8.91 µM, O=C(/C=C/c1ccccc1)N/C(=C/c1ccccc1)C(=O)Nc1ccccc1O 4.47 µM

AC50, inactive:
CCN1CC=C2C(C#N)=C(N)C(C#N)(C#N)[C@H](c3ccoc3)[C@H]2C1, Cc1c2c(nc3ccccc13)-c1cccc(=O)n1C2, CN1CCN(CCc2ccc(Cl)c(Cl)c2)CC1, C[C@@H](CCc1ccc(O)cc1)NCCc1ccc(O)c(O)c1, Cc1ccc(N(C(=O)c2csnn2)C(C(=O)NC(C)(C)C)c2cccs2)cc1 (centres undefined), CCC1(O)c2ccccc2-c2ncccc21 (centres undefined), O=c1[nH][nH]c(C(F)(F)F)c1C=Nc1ccccc1Cl, CCSC(=N)N, CS(=O)(=O)N1CCC2(CCN(C(=O)Nc3cccc(C#N)c3)CC2)CC1, N#CCCn1c(=O)cnc2cnc(OCc3ccccc3)nc21, COc1ccccc1N1CCN(C[C@@H](O)COc2cccc3ccccc23)CC1, OC[C@@H]1O[C@@H](n2cnc3cncnc32)[C@@H](O)[C@H]1O, c1ccc2oc(C3=NCCN3)cc2c1, COc1ncc2nc(-c3cn(C)c4ccccc34)c(=O)n(Cc3ccc(F)cc3)c2n1, O=C(OCC1CC(c2ccccc2)=NO1)c1ccc(Cl)cc1 (centres undefined), COCC(=O)N(C)c1nnc(-c2ccc([N+](=O)[O-])cc2)s1, COc1cc([C@@H](O)CO)ccc1OS(=O)(=O)O, COc1nc(C)nc(Cl)c1NC1=NCCN1, COc1ccc(Cl)cc1C(=O)Nn1cnc2ccccc2c1=O, Cc1ccc(NC(=O)CCSc2nnc3ccccn23)cc1, C=CCc1ccccc1OC[C@H](O)CNC(C)C, C=CCSc1ccsc1C(=O)O, CCCCn1c(SCC(=O)N2CCCC2)nc2c1c(=O)n(C)c(=O)n2C, CS(=O)(=O)N1CCC[C@@]2(CCN(C(=O)Nc3cccc(C#N)c3)C2)C1, CN1CCN(C(=O)c2ccc(-n3cccc3)cc2)CC1

activity, negative = inhibition, inactive:
COCCNc1ncnc2ccc(-c3ccccc3C(F)(F)F)cc12 11% [at 2.29 µM], COc1cccc(-c2cncnc2NCc2cnc(C)cn2)c1 4.41% [at 2.29 µM], Nc1ncnc2c1nc(-c1ccccc1)n2[C@H]1O[C@@H](CO)[C@@H](O)[C@H]1O 9.27% [at 11.4 µM], CC(C)c1ccccc1S(=O)c1ccccc1C(C)(C)O (centres undefined) -18.2% [at 11.4 µM], O=C(O)C[C@H](NC(=O)CP(=O)(O)O)C(=O)O.[NH-][C@@H]1CCCC[C@@H]1[NH-].[Pt] -7.92% [at 11.4 µM], Cc1cnc(CNc2cc(-c3ccccc3CN(C)C)ncn2)cn1 10.9% [at 2.29 µM], COCCNc1ncnc2ccc(-c3ccc(C(=O)N(C)C)cc3)cc12 -1.35% [at 2.29 µM], Nc1nc(-c2cccc([N+](=O)[O-])c2)cc(-c2cc(-c3cccc([N+](=O)[O-])c3)nc(N)n2)n1 20.9% [at 11.4 µM], COc1ccc(CNc2ncncc2-c2ccccc2CN(C)C)c(OC)c1 -5.35% [at 2.29 µM], Cc1ccc(C)c(/C(=N\N=C(N)N)C2CC2)c1 -5.2% [at 11.4 µM], CC[N+](CC)(CC(=O)Nc1c(C)cccc1C)Cc1ccccc1 -17.2% [at 25.6 µM], C/C(CCN1CCc2nc(-c3ccccc3)c(-c3ccccc3)cc2C1)=N\OC[C@@H](C)[C@H](OCc1ccccc1)C(C)C -9.58% [at 11.4 µM], COc1ccc(CNc2ccnc(-c3ccc4c(c3)OCO4)n2)c(OC)c1 -25.6% [at 2.29 µM], Clc1ccccc1-c1ccc2ncnc(N3CCNCC3)c2c1 -9.02% [at 2.29 µM], O=C1[C@@H]2[C@@H](C(=O)N1c1ccc(OCc3ccccc3)cc1)[C@@H]1c3ccccc3[C@@H]2[n+]2ccccc21 0.978% [at 11.4 µM], COc1ccc(CNc2ncnc3ccc(-c4ccc(C(=O)N(C)C)cc4)cc23)c(OC)c1 1.99% [at 2.29 µM], O=C(NNS(=O)(=O)c1ccccc1)c1cccnc1 2.91% [at 11.4 µM], CCc1cc2c(nc1CC)CCN(CC/C(C)=N/OC[C@@H](C)[C@H](OCc1ccccc1)C(C)C)C2 -5.74% [at 11.4 µM], O=C1[C@@H]2[C@H]3[C@H](O)[C@H](O)C/C(=N/OC[C@@H](O)COCc4ccco4)[C@@H]3CC[C@H]2C(=O)N1c1ccc(F)cc1F -0.354% [at 11.4 µM], CS(=O)(=O)Nc1cccc(-c2nc(Nc3ccccc3)c3ccccc3n2)c1 -28.2% [at 2.29 µM], C[C@@H]1O[C@H](O[C@@H]2[C@H](C)O[C@H](O[C@@H]3[C@H](C)O[C@H](O[C@H]4CC[C@]5(C)[C@@H](CC[C@@H]6[C@H]5C[C@@H](O)[C@]5(C)[C@@H](C7=CC(=O)OC7)CC[C@]65O)C4)C[C@@H]3O)C[C@@H]2O)C[C@H](O)[C@@H]1O 25.1% [at 25.6 µM]
